Screens: PubChem BioAssay, National Center for Advancing Translational Sciences (NCATS)
In the library only some 19% were active in any assay of this set; here they are far more common.
HepG2 viability – HepG2 cytotoxicity, counter-screen for TGF-b inhibitors. HepG2 CAGA-GFP viability, ATP luminescence, 18 h. 0.76% of 410,000 active. Potency, µM (top dose mostly 46.1 µM), for the others: at the top dose activity change, negative = cytotoxicity, usual class: cytotoxic; also: potency is read from the fitted curve at half-maximal effect
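HepG2 CAGA-GFP cells (1000/well, DMEM with 1% FBS) received compound, then TGF-beta at 500 pg/mL final, and were incubated 18 hours at 37 degrees C. Viability was read by CellTiter-Glo luminescence. Media-only wells were set as complete cell-killing and DMSO as no toxicity.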
TDP1 inh – TDP1 (human) enzyme inhibition. recombinant TDP1, AlphaScreen DNA substrate cleavage. Potency, µM (series often up to 130 µM), inactives show top-dose activity change, negative = inhibition, usual class: inhibitors. 0.28% of 350,000 active. AID 485290; also: potency is read from the fitted curve at half-maximal effect; % is scaled to controls: 0 for no effect and ±100 for the full control effect; nearly all actives have a fitted effect of over 40% in size
Target sequence (Q9NUW8 whole entry, looked up): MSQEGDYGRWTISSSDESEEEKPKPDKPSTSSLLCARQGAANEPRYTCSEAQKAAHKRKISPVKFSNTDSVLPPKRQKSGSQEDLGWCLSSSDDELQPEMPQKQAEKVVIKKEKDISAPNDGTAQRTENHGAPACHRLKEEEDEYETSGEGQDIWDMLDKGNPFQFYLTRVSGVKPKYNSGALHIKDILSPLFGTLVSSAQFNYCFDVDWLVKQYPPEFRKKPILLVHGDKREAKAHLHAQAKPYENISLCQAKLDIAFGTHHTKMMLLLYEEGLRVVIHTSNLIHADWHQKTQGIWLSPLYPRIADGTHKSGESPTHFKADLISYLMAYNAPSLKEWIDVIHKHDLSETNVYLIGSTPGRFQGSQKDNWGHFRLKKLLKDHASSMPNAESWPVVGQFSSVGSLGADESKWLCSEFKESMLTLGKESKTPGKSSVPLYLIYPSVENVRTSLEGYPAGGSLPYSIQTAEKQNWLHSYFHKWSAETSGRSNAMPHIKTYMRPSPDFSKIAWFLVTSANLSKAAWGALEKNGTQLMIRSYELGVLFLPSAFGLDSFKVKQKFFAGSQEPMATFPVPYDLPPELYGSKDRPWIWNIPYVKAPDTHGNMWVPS
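Signal: AlphaScreen proximity between streptavidin donor and anti-FITC acceptor beads on intact substrate. Reaction: Tdp1 1 nM, substrate 15 nM final, 5 min RT after 15 min compound preincubation.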
IL-1B inflam inh – blocks inflammasome-driven IL-1 beta release; THP-1 LPS/ATP IL-1B secretion, AlphaLISA, 16 h; active compounds read low; activity change, % at 57.5 µM; 4.7% of 360,000 active; AID 743279; in the data active = activity change below about -50%; inconclusive = mostly about -30% to -49%; also: % is scaled to controls: 0 for no effect and ±100 for the full control effect
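THP-1 cells pretreated 1 hr with compounds (up to 57.5 uM final), then stimulated with LPS (250 ng/mL final) plus ATP (1.25 mM final); secreted IL-1B measured by AlphaLISA after 16 hr, decreased signal indicating inhibition.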
TDP1 cell CPT – growth inhibition of DT40 Tdp1-/-;hTDP1 cells with camptothecin (screen for TDP1 inhibitors) | chicken DT40 Tdp1-/-;hTDP1 cells + 20 nM CPT, ATP luminescence, 48 h | Potency, µM (top dose mostly 46.2 µM), for inactives: top-dose activity change, negative = growth inhibition, usual class: inhibitors | 12% of 420,000 active | AID 686979; also: potency is read from the fitted curve at half-maximal effect; % is scaled to controls: 0 for no effect and ±100 for the full control effect; nearly all actives have a fitted effect of over 55% in size
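Cell growth measured by CellTiter-Glo luminescence after a minimum 48 h, 37 C compound exposure with 20 nM CPT in Tdp1-knockout DT40 cells stably expressing hTDP1, seeded 400/well; qHTS titration format.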
DT40 TDP1 no CPT – qHTS for Inhibitors of human tyrosyl-DNA phosphodiesterase 1 (TDP1): qHTS in cells in absence of CPT. DT40 Tdp1-/- hTDP1 cells, no CPT, ATP luminescence, 48 h. Potency, µM (doses to about 46.2 µM), for the others: at the highest dose activity change, negative = growth inhibition, actives largely listed as inhibitors. 15% of 420,000 active. AID 686978, 2013; also: potency is read from the fitted curve at half-maximal effect; % is scaled to controls: 0 for no effect and ±100 for the full control effect; nearly all actives have a fitted effect of over 55% in size
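Chicken DT40 Tdp1-/- cells complemented with human TDP1, screened without camptothecin (DMSO vehicle only), 400 cells/well. Compounds pin-transferred, cells incubated at 37 °C for at least 48 hr. Growth read as ATP-dependent luminescence (CellTiter-Glo, 30 min at RT).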
TGFb SMAD3 inh – blocks TGF-b signaling; HepG2 CAGA-GFP TGF-b/SMAD3 reporter, GFP fluorescence, 18 h; TGF-beta stimulated, 500 pg/mL final; 1.2% of 410,000 active; AID 588855; Potency, µM (series often up to 46.1 µM), for the others: top-dose activity, negative = inhibition, usual class: inhibitors; also: potency is read from the fitted curve at half-maximal effect; % is scaled to controls: 0 for no effect and ±100 for the full control effect; nearly all actives have a fitted effect of over 65% in size
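Read-out: total well GFP (ex488/em500-530) summed from mean per-cell fluorescence. Cells: HEPG2 CAGA-GFP, 1% FBS DMEM, 18 h at 37 degrees C with 500 pg/mL final TGF-beta. Unstimulated wells served as the full-inhibition control; stimulated DMSO wells = 0%.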
* = called active by the depositor; u = inconclusive; x = not tested or not shown; [ ] = another dose, or the depositor's remark. Unless noted, calls follow the shape of the dose curve; as a rule, active = well fitted curve in the direction sought with a large enough effect; inconclusive = small, poorly fitted or top-dose-only effect, or another doubt; inactive = no such curve, though single readings can be large; an effect the other way counts as inactive or inconclusive.

SMILES	HepG2 viability	TDP1 inh	IL-1B inflam inh	TDP1 cell CPT	DT40 TDP1 no CPT	TGFb SMAD3 inh
CCN(CC)C(=O)Cn1c(=O)n(Cc2ccc(C(=O)NCc3ccccc3Cl)cc2)c(=O)c2ccccc21	-4%	0%	x	-3%	-16%	-18%
Cc1ccc(CNC(=O)Cn2c(=O)n(-c3cccc(Cl)c3)c(=O)c3sc4ccccc4c32)cc1	-24%	1%	x	u	u	-17%
O=c1c(-c2ccccc2)nc2ccccc2n1C(CCc1ccccc1)c1nc2ccccc2[nH]1 (stereo not drawn)	x	x	-27	6%	u	x
COc1cccc(/C=N/NC(=O)CNC(=O)COc2ccccc2)c1O	-4%	x	180	6.5µM*	7.3µM*	u
Cc1cccc(Oc2coc3cc(OCC(=O)NC4CCCCC4)ccc3c2=O)c1	-36%	x	x	21µM*	23µM*	u
COc1ccccc1Nc1nnc(SCC2CCCCO2)s1 (stereo not drawn)	-33%	x	-16	6.5µM*	u	-9%
COc1ccc(OC)c(/C=C/c2nc3ccccc3c(=O)n2-c2ccc(F)c(Cl)c2)c1	-9%	3%	x	u	u	7%
Cc1noc(C)c1S(=O)(=O)Nc1ccc(C(=O)N2CCN(c3ccc(Cl)cc3)CC2)cc1	-25%	4%	-4	u	16µM*	-19%
COC(=O)C(Cc1c[nH]c2ccccc12)NC(=O)COc1cccc(C)c1 (stereo not drawn)	-40%	-2%[12.3 µM]	x	-20%	u	-29%
C=CCN(C(=O)C1CSC2(C)CCC(=O)N12)c1nc(-c2ccccc2)cs1 (stereo not drawn)	-10%	x	-26	18µM*	23µM*	-4%
COc1ccc(-c2csc(NC(=O)c3ccco3)n2)cc1	-39%	-1%[56.1 µM]	-26	-6%	-13%	0%
COc1ccc(C)cc1Nc1nc(-c2ccccc2O)nc2ccccc12	-11%	x	10	-14%	-8%	5%
O=[N+]([O-])c1cc(/C=N\Nc2nc(-c3ccccc3)cs2)ccc1O	10%	11%	-15	15µM*	18µM*	5%
Cc1cc(C)cc(C(=O)NCC(=O)N2CCN(c3cccc(Cl)c3)CC2)c1	-6%	x	-70*	u	u	u
COC(=O)c1ccc(-n2ccnc2)cc1	-1%	7%	-11	16%	0%	-17%
NC1(c2ccc(-c3nc4ccn5c(=O)[nH]nc5c4cc3-c3ccccc3)cc2)CCC1	13µM*	x	x	0.38µM*	0.6µM*	7.9µM*
O=C(N/N=C/c1ccc(O)c([N+](=O)[O-])c1)c1ccncc1	-19%	x	7	-13%	0%	-9%
O=C(CSc1cn(CCNC(=O)c2ccccc2F)c2ccccc12)Nc1ccccc1F	-4%	3%	x	u	u	-15%
COc1cc(OC)c(OC)cc1CN1CCCC(c2[nH]ncc2-c2cccc(C(F)(F)F)c2)C1 (stereo not drawn)	x	x	x	u	23µM*	x
COC(=O)c1cc(OC)c(OC)cc1NCC(=O)Nc1cccc(C(F)(F)F)c1	-7%	8%	-12	-29%	u	-45%
